Measurements from PubChem BioAssay (NCATS).
Records with an inconclusive call do not appear. Entries that show only a call come without a potency. Calls of active or inactive are those of the source. Calls come from the whole dose curve; as a rule, active = well fitted curve in the direction sought with a large enough effect; inconclusive = small, poorly fitted or top-dose-only effect, or another doubt; inactive = no such curve, though single readings can be large; an effect the other way counts as inactive or inconclusive.

Tests used:
[1] = S16 Schwann cell viability assay (CellTiter-Glo assay) (AID 624031);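 note: native untransfected S16 rat Schwann cells; nearly all actives have a fitted effect of over 70% in size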
Procedure, shortened: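 Counter-screen for cytotoxicity: parental S16 rat Schwann cells lacking the PMP22 reporters, treated 24 h with compound, viability from cellular ATP by CellTiter-Glo luminescence, normalized to DMSO (0%) and no-cell wells.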

[2] = system: 3D7; assay: qHTS profiling for inhibitors of Plasmodium falciparum proliferation (AID 504749); note: nearly all actives have a fitted effect of over 60% in size; note: potency is the fitted concentration of half-maximal effect; conditions: P. falciparum in erythrocytes, SYBR Green DNA, 72 h; series mostly up to 12.8 µM
Procedure, shortened: (§1)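 Quantitative HTS: compounds pinned into medium, infected erythrocytes added (0.3% parasitemia, 2.5% hematocrit), 72 h culture at 37 C under 5% CO2. Saponin/Triton lysis with SYBR Green I, overnight RT, then fluorescence read.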

[3] = system: AS120; assay: as above; conditions: P. falciparum in erythrocytes, SYBR Green DNA, 72 h; series mostly up to 12.8 µM
Procedure, shortened: as §1

[4] = system: CP185; assay: as above; conditions: P. falciparum in erythrocytes, SYBR Green DNA, 72 h; series mostly up to 12.8 µM
Procedure, shortened: as §1

[5] = system: CP191; assay: as above; conditions: P. falciparum in erythrocytes, SYBR Green DNA, 72 h; series mostly up to 12.8 µM
Procedure, shortened: as §1

[6] = system: CP192; assay: as above; conditions: P. falciparum in erythrocytes, SYBR Green DNA, 72 h; series mostly up to 12.8 µM
Procedure, shortened: as §1

[7] = system: CP217; assay: as above; conditions: P. falciparum in erythrocytes, SYBR Green DNA, 72 h; series mostly up to 12.8 µM
Procedure, shortened: as §1

[8] = system: CP237; assay: as above; conditions: P. falciparum in erythrocytes, SYBR Green DNA, 72 h; series mostly up to 12.8 µM
Procedure, shortened: as §1

[9] = system: CP250; assay: as above; conditions: P. falciparum in erythrocytes, SYBR Green DNA, 72 h; series mostly up to 12.8 µM
Procedure, shortened: as §1

[10] = system: CP252; assay: as above; conditions: P. falciparum in erythrocytes, SYBR Green DNA, 72 h; series mostly up to 12.8 µM
Procedure, shortened: as §1

[11] = system: CP325; assay: as above; conditions: P. falciparum in erythrocytes, SYBR Green DNA, 72 h; series mostly up to 12.8 µM
Procedure, shortened: as §1

[12] = system: CP329; assay: as above; conditions: P. falciparum in erythrocytes, SYBR Green DNA, 72 h; series mostly up to 12.8 µM
Procedure, shortened: as §1

[13] = system: DFO2036; assay: as above; conditions: P. falciparum in erythrocytes, SYBR Green DNA, 72 h; series mostly up to 12.8 µM
Procedure, shortened: as §1

[14] = system: DIV14; assay: as above; conditions: P. falciparum in erythrocytes, SYBR Green DNA, 72 h; series mostly up to 12.8 µM
Procedure, shortened: as §1

[15] = system: ECU; assay: as above; conditions: P. falciparum in erythrocytes, SYBR Green DNA, 72 h; series mostly up to 12.8 µM
Procedure, shortened: as §1

[16] = system: HB3; assay: as above; conditions: P. falciparum in erythrocytes, SYBR Green DNA, 72 h; series mostly up to 12.8 µM
Procedure, shortened: as §1

[17] = system: ICS; assay: as above; conditions: P. falciparum in erythrocytes, SYBR Green DNA, 72 h; series mostly up to 12.8 µM
Procedure, shortened: as §1

[18] = system: N140; assay: as above; conditions: P. falciparum in erythrocytes, SYBR Green DNA, 72 h; series mostly up to 12.8 µM
Procedure, shortened: as §1

[19] = system: PC15; assay: as above; conditions: P. falciparum in erythrocytes, SYBR Green DNA, 72 h; series mostly up to 12.8 µM
Procedure, shortened: as §1

[20] = system: CP266; assay: as above; conditions: P. falciparum in erythrocytes, SYBR Green DNA, 72 h; series mostly up to 12.8 µM
Procedure, shortened: as §1

| Structure (SMILES) | outcome [1] | Potency [2] | Potency [3] | Potency [4] | Potency [5] | Potency [6] | Potency [7] | Potency [8] | Potency [9] | Potency [10] | Potency [11] | Potency [12] | Potency [13] | Potency [14] | Potency [15] | Potency [16] | Potency [17] | Potency [18] | Potency [19] | Potency [20] |
| --- | --- | --- | --- | --- | --- | --- | --- | --- | --- | --- | --- | --- | --- | --- | --- | --- | --- | --- | --- | --- |
| CN(C)CCOC(=O)[C@@H](c1ccccc1)C1(O)CCCC1 | inactive | inactive | inactive | inactive | inactive | inactive | inactive | 8.91 µM (active) | inactive | inactive | inactive | inactive | inactive | inactive | inactive | inactive | inactive | inactive | inactive | – |
| CC(=O)O[C@H]1C[C@@]2(C)[C@H](C[C@@H](O)[C@H]3[C@@]4(C)CC[C@@H](O)[C@@H](C)[C@H]4CC[C@@]32C)C1=C(CCC=C(C)C)C(=O)O | inactive | inactive | inactive | inactive | inactive | inactive | inactive | inactive | inactive | inactive | inactive | inactive | inactive | inactive | inactive | inactive | – | inactive | inactive | inactive |
| COc1cc2nc(N3CCN(C(=O)[C@@H]4COc5ccccc5O4)CC3)nc(N)c2cc1OC | inactive | – | – | – | 7.94 µM (active) | – | inactive | – | inactive | inactive | inactive | – | inactive | 13.5 µM (active) | – | – | – | – | inactive | inactive |
| NCc1ccccc1CC(=O)N[C@@H]1C(=O)N2C(C(=O)O)=C(CSc3nnnn3CC(=O)O)CS[C@@H]12 | inactive | inactive | inactive | inactive | inactive | inactive | inactive | inactive | inactive | inactive | inactive | inactive | inactive | inactive | inactive | inactive | inactive | inactive | inactive | inactive |
| C[C@@H]1O[C@H](O[C@@H]2\C=C/C=C\C=C/C=C\C[C@H](C)OC(=O)/C=C\[C@H]3O[C@@H]3C[C@H](O)C[C@]3(O)C[C@@H](O)[C@@H](C(=O)O)[C@H](C2)O3)[C@@H](O)[C@H](N)[C@@H]1O (stereo in doubt) | inactive | inactive | inactive | inactive | inactive | inactive | inactive | inactive | inactive | inactive | inactive | inactive | inactive | inactive | inactive | inactive | inactive | inactive | inactive | inactive |
| CC(C)(C)NC(=O)[C@@H]1CC[C@@H]2[C@@H]3CC[C@@H]4NC(=O)C=C[C@@]4(C)[C@H]3CC[C@]21C | inactive | inactive | inactive | inactive | inactive | inactive | inactive | inactive | inactive | inactive | inactive | inactive | inactive | inactive | inactive | inactive | inactive | inactive | inactive | inactive |
| COc1ccc(OC)c([C@H](O)CNC(=O)CN)c1 | inactive | inactive | inactive | inactive | inactive | inactive | inactive | inactive | inactive | inactive | inactive | inactive | inactive | inactive | inactive | inactive | inactive | inactive | inactive | inactive |
| Cn1nnnc1SCC1=C(C(=O)O)N2C(=O)[C@@H](NC(=O)[C@@H](O)c3ccccc3)[C@@H]2SC1 | inactive | inactive | inactive | inactive | inactive | inactive | inactive | inactive | inactive | inactive | inactive | inactive | inactive | inactive | inactive | inactive | inactive | inactive | inactive | inactive |
| Cc1onc(-c2ccccc2Cl)c1C(=O)N[C@H]1C(=O)N2[C@H]1SC(C)(C)[C@H]2C(=O)O | inactive | inactive | inactive | inactive | inactive | inactive | inactive | inactive | inactive | inactive | inactive | inactive | inactive | inactive | inactive | inactive | inactive | inactive | inactive | – |
| CCN[C@@H]1CN(CCCOC)S(=O)(=O)c2sc(S(N)(=O)=O)cc21 | inactive | inactive | inactive | inactive | inactive | inactive | inactive | inactive | inactive | inactive | inactive | inactive | inactive | inactive | inactive | inactive | inactive | inactive | inactive | inactive |
